# High-throughput results deposited in PubChem by National Center for Advancing Translational Sciences (NCATS).
# Only some compounds are listed: those with a hit (about 21% of all), similar ones and a draw of the others.
# Giardia FBPA inh: blocks Giardia fructose-bisphosphate aldolase activity | A8B2U2 | purified Giardia FBPA | Potency, µM (top dose mostly 59.6 µM), inactives show at the highest dose activity, negative = inhibition, usual class: inhibitors | 290,000 compounds, 0.71% hits | AID 2451; also: potency is read from the fitted curve at half-maximal effect; % is scaled to controls: 0 for no effect and ±100 for the full control effect; nearly all actives have a fitted effect of over 55% in size
# Target sequence (A8B2U2 whole entry, looked up): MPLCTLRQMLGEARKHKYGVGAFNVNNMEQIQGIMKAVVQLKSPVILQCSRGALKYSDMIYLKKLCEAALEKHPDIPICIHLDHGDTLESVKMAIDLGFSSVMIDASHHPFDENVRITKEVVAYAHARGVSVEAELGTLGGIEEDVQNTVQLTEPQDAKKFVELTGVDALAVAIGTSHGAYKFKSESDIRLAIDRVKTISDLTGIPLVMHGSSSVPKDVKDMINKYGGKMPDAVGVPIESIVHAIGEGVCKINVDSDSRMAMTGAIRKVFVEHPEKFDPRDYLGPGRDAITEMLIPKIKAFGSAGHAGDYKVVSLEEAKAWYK
#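 40 nM FBPA preincubated 10 min at RT with compound (up to 57.5 uM final), then substrate plus GAPDH/TPI/NAD/arsenate coupling and diaphorase/resazurin added. Fluorescence read after 20 min at RT, 525/598 nm.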
# Shiga toxin inh: inhibitors of Shiga toxin in Vero cells | Vero cells, Shiga toxin protein synthesis inhibition reporter | 290,000 compounds, 9.2% hits | AID 2315 | inhibition, % at 38.7 µM; in the data active = inhibition mostly above about 28%, no sharp cut-off; inactive = mostly below about 43%; also: 0% is about no effect
# Pf growth 48h: P. falciparum growth inhibition at 48 hours (one generation). Potency, µM (titrated, usually from 28.7 µM), for inactives: at the highest dose activity change, negative = inhibition, most hits filed as inhibitors. P. falciparum luciferase growth in erythrocytes, 48 h. 310,000 compounds, 5.9% hits; also: potency is read from the fitted curve at half-maximal effect; % is scaled to controls: 0 for no effect and ±100 for the full control effect
#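 Compounds are pin-transferred into medium, infected erythrocytes (2% hematocrit, 0.1% parasitemia final) are added, and plates sit one parasite generation at 37 C in 5% CO2. Detection reagent is then added and luminescence measured.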
# NS1 inh: influenza NS1 inhibition. Potency, µM (highest dose often 46.1 µM), without a hit: at the top dose activity, positive = more growth. AID 2326. 270,000 compounds, 0.4% hits; calls by dose curve; also: potency is read from the fitted curve at half-maximal effect; actives are rising curves; nearly all actives have a fitted effect of over 50% in size
#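 In this qHTS, NS1 from influenza A is expressed in budding yeast, where it slows growth. Cells are switched from glucose to 2% galactose medium (pH 6.0, -URA), treated with compound, and growth recovery is read at OD600.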
# Cycloheximide cs: affects cycloheximide protein synthesis inhibition readout, counter-screen | cell reporter, cycloheximide protein synthesis inhibition counterscreen | max response, % | 300,000 compounds, 12% hits; in the data active = max response mostly above about 13%, no sharp cut-off; inactive = mostly below about 14%; also: read at 38.3 µM for the half of the compounds with a filed dose; 0% is about no effect
# Pf growth 96h: P. falciparum growth inhibition at 96 hours; P. falciparum luciferase reporter growth, 96 h; Potency, µM (highest dose often 28.7 µM), for inactives: top-dose activity change, negative = inhibition, hits mostly inhibitors; 320,000 compounds, 6.9% hits; also: potency is read from the fitted curve at half-maximal effect; % is scaled to controls: 0 for no effect and ±100 for the full control effect
#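 Two parasite generations (96 h, 37 C, 5% CO2) of compound exposure in infected erythrocytes (0.05% parasitemia, 2% hematocrit). Luciferase-reporter P. falciparum; decreased luminescence indicates inhibited growth, aimed at apicoplast-acting delayed death.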
# The depositor's hits bear a star; i = inactive; ? = inconclusive; · = no result given; [ ] = dose if it differs, or a comment. Unless noted, calls follow the shape of the dose curve; as a rule, active = well fitted curve in the direction sought with a large enough effect; inconclusive = small, poorly fitted or top-dose-only effect, or another doubt; inactive = no such curve, though single readings can be large; an effect the other way counts as inactive or inconclusive.
SMILES,Giardia FBPA inh,Shiga toxin inh,Pf growth 48h,NS1 inh,Cycloheximide cs,Pf growth 96h
COc1cc(C)nc(N2CCCC(C(=O)NC3CCC(C)CC3)C2)n1 (stereo unspecified),1%,123,28%,?,32*,2.9µM*
CSc1ccc(/C=N/NC(=O)C[n+]2ccccc2)cc1,-4%,-3,?,-3%,0,37%
O=S(=O)(c1cc(O)ccc1O)c1cccc2c(S(=O)(=O)c3cc(O)ccc3O)cccc12,·,·,10µM*,·,·,13µM*
O=C(Nc1ccccc1)Nc1ccc(-n2ccc(C(F)(F)F)n2)cc1,2%,75*,?,0%,39*,3.3µM*
c1cc2c(cc1OCCNC1CCCC1)CCC2,-21%,-4,-18%,8%,8,12µM*
O=S(=O)(Nc1nc(-c2ccccc2)cs1)c1cc(Cl)ccc1Cl,4%,-5,13%,-74%,-1,-14%
Cc1cccc(C(=O)OCC(=O)N2CCCCCC2)c1,·,·,139%,·,·,37%
O=C(NCC1CCCN1S(=O)(=O)c1cccs1)c1cccc([N+](=O)[O-])c1 (stereo unspecified),·,·,-24%,·,·,1%
O=C(CSC1=NNC(c2ccccn2)S1)Nc1ccc(C(F)(F)F)cc1 (stereo unspecified),6%,38*,?,2%,23*,?
Cc1cc(O)cc(O)c1C(=O)OC1(C)C(=O)C=C2C=C(/C=C/C(=O)O)OC=C2C1=O (stereo unspecified),-13%,·,·,·,·,·
Cc1cc(NC(=O)c2cccc(S(=O)(=O)N3c4ccccc4CC3C)c2)no1 (stereo unspecified),-5%,-2,3.3µM*,?,-1,5.2µM*
N#C/C(=C\c1ccc(C(=O)O)cc1)c1ccccn1,9%,13,11%,·,9,22%
CCN(c1ccccc1)S(=O)(=O)c1cccc(C(=O)NCCN2CCOCC2)c1,·,·,0%,·,·,?
CC(CCc1ccccc1)NC(=O)CSc1cccc[n+]1[O-] (stereo unspecified),4%,-17,2%,·,9,6%
COc1cc(CCCN2C(N)=NC[C@H]2Cc2ccc(O)cc2)cc(OC)c1OC,1%,-5,8.3µM*,-6%,-6,2.3µM*
CN(C(=O)c1cccc(NC(=O)c2ccccc2)c1)C1CCCCC1,·,-32,-26%,-13%,5,-2%
COc1ccc(C(=O)/C(=C\c2sccc2C)c2nc3ccccc3o2)cc1,9%,49,?,-11%,19*,3.3µM*
Cc1ccc(NC(=O)NCCCc2ccccc2)cc1,0%,83*,-22%,-71%,35*,1%
Cc1cccc(/C=C2\CCC(C3CCCC3)C2=O)c1 (stereo unspecified),-1%,14,33%,-3%,15*,14%
Nc1ccccc1C(=O)N=Nc1[nH]c(N)c2ccccc12,21%,16*,105%,11%,44*,?
COC(=O)C/C=C\[C@@H](C)[C@@H](/C=N\O[C@@H](C)c1cc(-c2c(C)cc(C)cc2C)no1)OC,-1%[12.9 µM],·,·,·,·,·
Cc1ccc(C(=O)C(NC(=O)c2ccco2)N2CCOCC2)cc1 (stereo unspecified),-17%,53*,77%,7%,39*,20%
Cc1cc(Br)ccc1NC(=S)N1CCOCC1,3%,-11,8%,8%,-3,6%
O=c1oc2c(CN3CCOCC3)c(O)c(Cl)cc2c2c1CCC2,-4%,6,1µM*,-4%,5,2%
CCCCN(C(=O)c1cc2c(s1)CCCCC2)c1c(N)n(CC(C)C)c(=O)[nH]c1=O,·,·,?,·,·,27%
SMILES,Giardia FBPA inh,Shiga toxin inh,Pf growth 48h,NS1 inh,Cycloheximide cs,Pf growth 96h
O=C1CN(C(=O)/C=C/c2ccco2)c2ccccc2N1,3%,22,0%,9%,8,13%
Cn1c(C(=O)NCCC2=CCCCC2)cc2c(=O)n3ccccc3nc21,1%,11,73%,2%,2,6.6µM*
CCCCCCOc1ccc(N2C(=O)CC(N(CCc3ccc(S(N)(=O)=O)cc3)C(C)=O)C2=O)cc1 (stereo unspecified),6%,-7,?,1%,3,i
Cc1ccc(OCc2nc(-c3cccnc3)no2)cc1C,-3%,73*,19%,-39%,25*,0.41µM*
CN(C)S(=O)(=O)c1ccc(Cl)c(NC(=O)CN2CCCCCC2)c1,2%,-14,?,·,2,-1%
Cc1cc(C)c(COc2ccc(/C=N/n3c(C)n[nH]c3=S)cc2)c(C)c1,1%,30*,12µM*,-34%,9,12%
COc1ccccc1NC(=O)N(Cc1ccc2c(c1)OCO2)Cc1nc2ccccc2c(=O)[nH]1,-1%,-3,?,-2%,-8,?
Cc1cc(C(=O)N/N=C/c2ccc[nH]2)n[nH]1,-23%,36*,84%,-5%,16*,50%
O=C(Nc1ccn(-c2ccccc2)n1)c1ccc(Cl)cc1,-8%,106*,40%,-9%,45*,?
NCCC[C@@H](CC(=O)N[C@@H]1CCCC[C@H]1C(=O)N[C@H](CC(=O)N[C@@H](CCC(=O)O)CC(=O)O)Cc1c[nH]c2ccccc12)NC(=O)C[C@H](CO)NC(=O)[C@@H]1CNCC[C@H]1N,-22%,·,·,·,·,·
CCCCN1C(=O)/C(=C2/Sc3ccc(OC)cc3N2CC)SC1=S,8%,·,31%,0%,-2,9.3µM*
COc1ccc(N2CC(C(=O)Nc3nnc(SCC(=O)N4CCOCC4)s3)CC2=O)cc1 (stereo unspecified),·,-1,-20%,20%,-1,6.6µM*
COC(=O)C1(Cc2cc(-c3ccccc3)no2)CCN(C(=O)OC(C)(C)C)CC1,-5%,40*,33%,-24%,27*,0%
COc1ccc(CCNC(=O)C(=O)NCc2ccccn2)cc1,-3%,39,17%,-5%,7,?
Cc1ccc(/C=N/NC(=O)c2ccc3ccccc3c2)s1,-12%,47*,44%,-26%,28*,-6%
NS(=O)(=O)c1ccc(NC(=O)COC(=O)COc2ccc3ccccc3c2)cc1,-12%,25,-10%[5.75 µM],·,-1,8%[5.75 µM]
COc1ccccc1C(=O)Nc1cccnc1,0%,46,13%,·,-1,-15%
O=C(NN=C1CCCC1)c1n[nH]c2c1CCCC2,0%,59*,50%,5%,32*,1%
O=c1c2ccccc2nc2sc3ccccc3n12,1%,97*,102%,-13%,20*,31%
N/C(=N\OCC(=O)Nc1ccccc1)c1nonc1N,0%,3,0%,9%,12,59%
Cc1nn2c(=O)cc(CSc3ccccc3NC(=O)c3ccccc3F)nc2s1,2%,-19,-2%,-2%,-6,62%
Cc1cccc(C)c1NC(=O)CSc1nnc(-c2ccncc2)n1Cc1ccco1,11%,-20,·,-1%,-4,13%
COC(=O)C1=C(C)Nc2nnnn2C1c1ccc(Cl)cc1Cl (stereo unspecified),9%,1,4.7µM*,-45%,-2,?
COc1ccc2nc(NC(=O)C3CCN(S(=O)(=O)c4cccc5nsnc45)CC3)sc2c1,-6%,-3,?,?,-2,10µM*
